Test results taken from PubChem BioAssay AID1159580 (chemical genetic matrix, 2015).
Where “and” joins values, the source holds several entries; their conditions need not be identical. Equal entries are not always repeated. The whole screen tested about 5,500 compounds, of which about 2,000 (36%) were called active. Not shown: some 18% with an inconclusive outcome. No stated cut-off is given here; in the data, active means normalized growth mostly below about 0.91 (no sharp cut-off); inconclusive means no clear call, values can overlap the other calls; inactive means mostly above about 0.92. This is one part of the list.

Test: chemical genetic growth profiling, strain panel (AID 1159580);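 further: tested at 20 µM; growth read once vehicle control cultures reached saturation at 30 °C; 1 = growth at the plate median or of vehicle wells; lower values mean less growth of the strain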
Conditions: S. cerevisiae deletion strains, growth OD

Measured: normalized growth

COc1cc(O)c2c(c1)C(=O)c1cc(C)cc(O)c1C2=O
inactive: locus YAL013W, strain DEP1, active compounds read low 0.991 | locus YAL021C, strain ccr4, active compounds read low 0.987 | locus YAL026C, strain drs2, active compounds read low 0.997 | locus YAL030W, strain snc1, active compounds read low 0.98 | locus YBL061C, strain skt5, active compounds read low 0.994 | locus YBR009C, strain hhf1, active compounds read low 1 | locus YBR021W, strain FUR4, active compounds read low 1.04 | locus YBR023C, strain chs3, active compounds read low 0.988 | locus YBR171W, strain sec66, active compounds read low 0.995 | locus YBR229C, strain ROT2, active compounds read low 1.01 | locus YBR231C, strain swc5, active compounds read low 0.993 | locus YBR279W, strain paf1, active compounds read low 0.998 | locus YCL011C, strain gbp2, active compounds read low 1 | locus YCL016C, strain dcc1, active compounds read low 0.98 | locus YCL029C, strain bik1, active compounds read low 1 | locus YCL061C, strain MRC1, active compounds read low 0.977 | locus YCL069W, strain vba3, active compounds read low 0.995 | locus YCR088W, strain abp1, active compounds read low 0.993 | locus YDL005C, strain med2, active compounds read low 0.971 | locus YDL035C, strain GPR1, active compounds read low 0.997 | locus YDL040C, strain nat1, active compounds read low 0.99 | locus YDL074C, strain BRE1, active compounds read low 0.974 | locus YDL101C, strain DUN1, active compounds read low 1 | locus YDL134C, strain PPH21, active compounds read low 1 | locus YDL185W, strain tfp1, active compounds read low 1 | locus YDL192W, strain arf1, active compounds read low 1.01 | locus YDR001C, strain nth1, active compounds read low 0.998 | locus YDR069C, strain doa4, active compounds read low 0.981 | locus YDR101C, strain arx1, active compounds read low 0.986 | locus YDR150W, strain NUM1, active compounds read low 1.02 | locus YDR159W, strain sac3, active compounds read low 0.965 | locus YDR162C, strain NBP2, active compounds read low 0.982 | locus YDR195W, strain ref2 1.01 | locus YDR297W, strain sur2, active compounds read low 0.977 | locus YDR318W, strain mcm21, active compounds read low 0.971 | locus YDR334W, strain swr1, active compounds read low 1 | locus YDR335W, strain msn5, active compounds read low 0.99 | locus YDR388W, active compounds read low 1 | locus YDR392W, strain spt3, active compounds read low 0.95 | locus YDR502C, strain sam2, active compounds read low 0.989 | locus YEL003W, strain gim4, active compounds read low 0.997 | locus YEL037C, strain rad23, active compounds read low 1.01 | locus YEL061C, strain CIN8 (second series), active compounds read low 0.995 | locus YER015W, strain faa2, active compounds read low 0.999 | locus YER016W, strain bim1, active compounds read low 0.976 | locus YER110C, active compounds read low 1.01 | locus YER111C, strain swi4, active compounds read low 0.987 | locus YER155C, strain BEM2 (second series), active compounds read low 0.973 | locus YER155C, strain BEM2, active compounds read low 1.01 | locus YER167W, strain BCK2, active compounds read low 0.994 | locus YFR010W, strain ubp6, active compounds read low 1.02 | locus YGL078C, strain dbp3, active compounds read low 1.01 | locus YGL086W, strain mad1, active compounds read low 1 | locus YGL167C, strain pmr1, active compounds read low 0.977 | locus YGL173C, strain kem1, active compounds read low 0.993 | locus YGL227W, strain vid30, active compounds read low 1 | locus YGL240W, strain doc1, active compounds read low 0.98 | locus YGL248W, strain PDE1, active compounds read low 1.01 | locus YGL253W, strain hxk2, active compounds read low 1.01 | locus YGR078C, strain PAC10, active compounds read low 0.989 | locus YGR135W, strain pre9, active compounds read low 0.992 | locus YGR229C, strain SMI1, active compounds read low 0.968 | locus YGR252W, strain gcn5, active compounds read low 1.06 | locus YHR013C, strain ard1, active compounds read low 0.997 | locus YHR027C, strain rpn1, active compounds read low 0.999 | locus YHR030C, strain SLT2, active compounds read low 1.01 and 1 | locus YHR079C, strain IRE1 (second series), active compounds read low 0.981 | locus YHR079C, strain IRE1, active compounds read low 1.04 | locus YHR094C, strain hxt1, active compounds read low 1 | locus YHR129C, strain ARP1, active compounds read low 0.998 | locus YHR142W, strain chs7, active compounds read low 1.04 | locus YHR200W, strain rpn10, active compounds read low 1 | locus YIL066C, strain RNR3, active compounds read low 1.01 | locus YIL073C, strain SPO22, active compounds read low 0.991 | locus YIL125W, strain kgd1, active compounds read low 0.994 | locus YIR030C, strain dcg1, active compounds read low 0.993 | locus YJL092W, strain hpr5, active compounds read low 0.997 | locus YJL095W, strain BCK1 (second series), active compounds read low 0.972 | locus YJL095W, strain BCK1, active compounds read low 0.883 and 0.965 | locus YJL115W, strain asf1, active compounds read low 1 | locus YJL129C, strain trk1, active compounds read low 0.981 | locus YJL134W, strain LCB3, active compounds read low 1.01 | locus YJL154C, strain vps35, active compounds read low 0.991 | locus YJL164C, strain tpk1, active compounds read low 0.995 | locus YJL166W, strain qcr8, active compounds read low 0.989 | locus YJL168C, strain set2, active compounds read low 1 | locus YJL187C, strain SWE1 (second series), active compounds read low 1 | locus YJL187C, strain SWE1, active compounds read low 0.985 | locus YJR043C, strain POL32, active compounds read low 1 | locus YJR066W, strain TOR1, active compounds read low 0.987
active: locus YDR137W, strain rgp1, active compounds read low 0.76
